Source: a collection of fitness landscapes (doi:10.1016/j.celrep.2020.107928)
Over roughly 81,000 sequences, “one-hybrid fitness for binding parS DNA” has its median near -0.17; the highest 2% begin near 0.51. The full list was thinned out, with the highest values kept by preference.

B1: Caulobacter ParB omega fusion; a variant is named by its letters at X, in order, B8GW30 (parent)
chain: MESVVVGEPGMSEGRRGLGRGLSALLGEVDAAPAQAPGEQLGGSREAPIEILQRNPDQPRRTFREEDLEDLSNSIREKGVLQPILVRPSPDTAGEYQIVAGERAWRAAQRAGLKTVPIMVRELDDLAVLEIGIIENVQRADLNVLEEALSYKVLMEKFERTQENIAQTIGKSXSHVANXMRLLXLPDEVQSYLVSGELTAXHARAIAAAADPVALAKQIIEGGLSVRETEALARKAPNLSAGKSKGGRPPRVKDTDTQALESDLSSVLGLDVSIDHRGSTGTLTITYATLEQLDDLCNRLTRGI

Variants of: B1
Test: one-hybrid fitness for binding parS DNA (scaled: cognate 1, non-cognate 0); higher = stronger binding
Settings: with parS DNA site
Method in brief: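 Bacterial one-hybrid selection in E. coli USO rpoZ- hisB- pyrF- with a HIS3 reporter carrying the site 19 bp from the promoter, screening Caulobacter ParB libraries with four specificity codons randomised (NNS). Cells grew 48 hours at 37°C on M9-minus-histidine plus 0.1 mM IPTG and 5 mM 3-AT. Plasmids before and after selection were Illumina-sequenced, three replicate libraries pooled, and variants under 10 reads dropped. Fitness is the log change in variant-to-wild-type read ratio, rescaled to cognate 1, non-cognate 0.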

one-hybrid fitness for binding parS DNA, 0.985:
RMCC

one-hybrid fitness for binding parS DNA, 0.477:
RIGN

one-hybrid fitness for binding parS DNA, 0.256:
RNFN

one-hybrid fitness for binding parS DNA, 0.915:
RVNS

one-hybrid fitness for binding parS DNA, 0.569:
RFKY

one-hybrid fitness for binding parS DNA, 0.518:
RHKY

one-hybrid fitness for binding parS DNA, 0.834:
RKNA

one-hybrid fitness for binding parS DNA, 0.247:
RRVY

one-hybrid fitness for binding parS DNA, 0.838:
RLFT

one-hybrid fitness for binding parS DNA, 0.301:
RFVY

one-hybrid fitness for binding parS DNA, 0.495:
RMEA

one-hybrid fitness for binding parS DNA, 0.747:
RIKY

one-hybrid fitness for binding parS DNA, 0.37:
RSVY

one-hybrid fitness for binding parS DNA, 0.916:
RVAT

one-hybrid fitness for binding parS DNA, 0.536:
RKDA

one-hybrid fitness for binding parS DNA, 0.813:
RTKC

one-hybrid fitness for binding parS DNA, 0.999:
RMNG

one-hybrid fitness for binding parS DNA, 0.952:
RLWC

one-hybrid fitness for binding parS DNA, 0.205:
RMYQ

one-hybrid fitness for binding parS DNA, 0.204:
RMSP

one-hybrid fitness for binding parS DNA, 0.363:
RVFM
RHGN

one-hybrid fitness for binding parS DNA, 0.371:
RVDN

one-hybrid fitness for binding parS DNA, 0.259:
RVAF

one-hybrid fitness for binding parS DNA, 0.44:
RTGN

one-hybrid fitness for binding parS DNA, 0.492:
RKKY

one-hybrid fitness for binding parS DNA, 0.435:
RFGN

one-hybrid fitness for binding parS DNA, 0.374:
RMHM

one-hybrid fitness for binding parS DNA, 0.302:
RMDM

one-hybrid fitness for binding parS DNA, 0.449:
RMSN

one-hybrid fitness for binding parS DNA, 0.888:
RHGS

one-hybrid fitness for binding parS DNA, 1.02:
RCVS

one-hybrid fitness for binding parS DNA, 0.765:
RMRA

one-hybrid fitness for binding parS DNA, 0.217:
RMCF

one-hybrid fitness for binding parS DNA, 0.344:
RMWM

one-hybrid fitness for binding parS DNA, 0.24:
IFWT

one-hybrid fitness for binding parS DNA, 0.225:
RMYR

one-hybrid fitness for binding parS DNA, 0.609:
RSKY

one-hybrid fitness for binding parS DNA, 0.956:
RMSC

one-hybrid fitness for binding parS DNA, 0.327:
RSSM

one-hybrid fitness for binding parS DNA, 0.917:
RVFT
RMDG

one-hybrid fitness for binding parS DNA, 0.375:
RMDN

one-hybrid fitness for binding parS DNA, 0.443:
RTVY

one-hybrid fitness for binding parS DNA, 0.342:
RLWM
RSVN

one-hybrid fitness for binding parS DNA, 0.983:
RMLC

one-hybrid fitness for binding parS DNA, 0.92:
RTGS

one-hybrid fitness for binding parS DNA, 1.03:
RMYG

one-hybrid fitness for binding parS DNA, 0.368:
RMRF

one-hybrid fitness for binding parS DNA, 0.945:
RCGS

one-hybrid fitness for binding parS DNA, 0.464:
RVFY

one-hybrid fitness for binding parS DNA, 0.529:
RIFA

one-hybrid fitness for binding parS DNA, 0.62:
RIAA

one-hybrid fitness for binding parS DNA, 0.644:
RAKY

one-hybrid fitness for binding parS DNA, 0.235:
RMGP

one-hybrid fitness for binding parS DNA, 0.416:
RVNN

one-hybrid fitness for binding parS DNA, 0.716:
RCKY

one-hybrid fitness for binding parS DNA, 0.255:
RLWF

one-hybrid fitness for binding parS DNA, 0.833:
RKGS

one-hybrid fitness for binding parS DNA, 1.01:
RMYC
RMHG
RIVS

one-hybrid fitness for binding parS DNA, 0.412:
RSWN
RAVY

one-hybrid fitness for binding parS DNA, 0.704:
RLKY

one-hybrid fitness for binding parS DNA, 0.914:
RNAS

one-hybrid fitness for binding parS DNA, 0.955:
RCIG

one-hybrid fitness for binding parS DNA, 0.782:
RMKY

one-hybrid fitness for binding parS DNA, ≤ 0.2:
SIKI
YAQR
PSHG
PMWK
IENR
ANYG
HGQS
KWCC
NAYS
ENRN
TWCR
THVD
REWC
RSWH
RPWC
RMWL
LRIP
LILQ
ENVC
PHDG
NQKT
QLHL
SRVM
CYAS
LQFE
YSKG
TVTW
LNPP
GYPI
RLAK
RLAQ
RLFR
RLFQ
SNGD
SLHC
QQSF
CLAL
LSRM
SMQP
RRSD
RRSH
RRSP
RRSR
EKER
TCNL
QSVW
TGSG
MLIG
TASY
GFDT
RDST
REST
RPST
PKQP
RNAH
RNFD
RNAD
KHDT
WNNG
RVAR
SPGM
RMCR
RMYK
RMRD
LSPY
LVGR
GTAK
ELGD
QSMI
EQMT
IWTC
GPTP
PHIN
LTQT
RDMK
TFCT
RMLL
RMLR
THQL
DMYA
NMRA
QQDP
GWES
REIG
RPIG
RDIG
PLWA
FGAE
KGTY
VTTC
MCDS
TPPY
HNSC
RMDH
RMGH
SGDY
SKDT
VGNC
RNAF
FYKS
RLMI
SYAC
QDNF
CRIC
DYAR
QGFS
TIDG
QNGG
NVIK
RMRL
RMNR
PVDG
TFGE
DQLH
HHQA
RCVH
RSVP
RPVS
RDPY
NTKG
RMDK
RMNE
KILI
PNVW
STNR
QRCN
RTVR
DTKC
RTKK
TIRR
RNYV
LASP
DNAR
QMYE
NIAA
DIAA
PPGC
WPHF
EGPL
RVDP
RVND
NYLV
NSCK
IGDM
LLDM
NKNA
TAPI
IGRG
CPMT
RPKY
QPIK
KIKS
KKAL
YKKT
ALMT
EPHL
FFHG
FQRT
GLWL
GYNP
PKHV
LGGC
SFKY
RDKY
QMIF
VKTF
YLRV
VMPR
CRLW
GEYT
RAPY
KEPT
QTVF
RIKP
RIVP
RIKD
RIVD
NSRE
AKIQ
TIGL
RPGS
RMGD
RCGP
RAGD
SGNV
PNMM
SVIY
CGSR
AIHE
NKPL
WVGM
CMEW
NDFI
KPTT
WGPD
RIGP
RTGD
RKGD
RHGD

one-hybrid fitness for binding parS DNA, 0.438:
RHYY
RMVY

one-hybrid fitness for binding parS DNA, 0.653:
RRSS

one-hybrid fitness for binding parS DNA, 0.938:
RLAT

one-hybrid fitness for binding parS DNA, 0.867:
RMRC

one-hybrid fitness for binding parS DNA, 0.988:
RMGS

one-hybrid fitness for binding parS DNA, 0.822:
RSIG
RIKS

one-hybrid fitness for binding parS DNA, 0.962:
RMRG

one-hybrid fitness for binding parS DNA, 0.453:
RMGN

one-hybrid fitness for binding parS DNA, 0.929:
RTVC

one-hybrid fitness for binding parS DNA, 0.847:
RSWC

one-hybrid fitness for binding parS DNA, 0.923:
RCST

one-hybrid fitness for binding parS DNA, 0.261:
RMRH

one-hybrid fitness for binding parS DNA, 0.465:
RLVY

one-hybrid fitness for binding parS DNA, 0.467:
RMNN

one-hybrid fitness for binding parS DNA, 0.889:
RMDC

one-hybrid fitness for binding parS DNA, 0.946:
RSVS

one-hybrid fitness for binding parS DNA, 0.856:
RRKY

one-hybrid fitness for binding parS DNA, 0.269:
RMHF

one-hybrid fitness for binding parS DNA, 0.289:
RMYF

one-hybrid fitness for binding parS DNA, 0.719:
RNFS

one-hybrid fitness for binding parS DNA, 0.651:
RMYA

one-hybrid fitness for binding parS DNA, 0.469:
RIVY

one-hybrid fitness for binding parS DNA, 0.883:
RSST

one-hybrid fitness for binding parS DNA, 0.695:
RRSN

one-hybrid fitness for binding parS DNA, 0.354:
RHVY

one-hybrid fitness for binding parS DNA, 0.245:
RFGH

one-hybrid fitness for binding parS DNA, 0.993:
RMGG

one-hybrid fitness for binding parS DNA, 0.448:
RAGN

one-hybrid fitness for binding parS DNA, 0.351:
RMNM

one-hybrid fitness for binding parS DNA, 0.984:
RMWC

one-hybrid fitness for binding parS DNA, 0.959:
RCWC
RIGS

one-hybrid fitness for binding parS DNA, 0.89:
RTKY

one-hybrid fitness for binding parS DNA, 0.507:
RSPG

one-hybrid fitness for binding parS DNA, 0.974:
RVDS

one-hybrid fitness for binding parS DNA, 0.989:
RAGS

one-hybrid fitness for binding parS DNA, 0.969:
RMNC
RFGS

one-hybrid fitness for binding parS DNA, 0.429:
RKGN
